Calls of active or inactive are those of the source. The call rests on the fitted dose curve; in most records, active means well fitted activation curve with a large enough effect; inconclusive means small, poorly fitted or top-dose-only effect; inactive means flat fitted curve, though single readings scatter.
Test: Confirmation and Secondary Assay for Modulators of Hemoglobin Beta Chain Splicing at IVS2 705 locus (AID 930);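 further: HeLa cells stably expressing the EGFP-705 splicing reporter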
Conditions: HeLa EGFP-705 splicing reporter, GFP fluorescence, 48 h; series mostly up to 46.1 µM
Procedure, shortened: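 Restored EGFP fluorescence after 2-day compound exposure reports splicing correction in IVS2-705 EGFP reporter HeLa cells; positive control was 500 nM splice-blocking PNA oligo. Signal measured as well total peak GFP intensity (488 nm excitation).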

SMILES | outcome
Nc1ccc(C(=O)NCC(=O)O)cc1 | inactive
CCN(CC)CCOc1ccc2c(c1)C(=O)c1cc(OCCN(CC)CC)ccc1-2 | inactive
CCCCCCCCNC(C)C(O)c1ccc(SC(C)C)cc1 (configuration not stated) | inactive
CCN(CC)CCNC(=O)c1cc(Br)c(N)cc1OC | inactive
CCCCCN=C(N)N/N=C/c1c[nH]c2ccc(OC)cc12 | inactive
CNCCc1ccccn1 | inactive
COc1ccc(-c2cc(C(F)F)nn2-c2ccc(S(N)(=O)=O)cc2)cc1F | inactive
Cc1cc(-c2ccccc2)nnc1NCCN1CCOCC1 | inactive
CN(C)CCOC(=O)C(c1ccccc1)C1(O)CCCC1 (configuration not stated) | inactive
CC(C)NCC(O)c1ccc2ccccc2c1 (configuration not stated) | inactive
CC(=O)Nc1ccc(S(=O)(=O)Nc2ccc([N+](=O)[O-])cc2)cc1 | inactive
COc1ccc(CN(CCN(C)C)c2ncccn2)cc1 | inactive
CC(=O)NO | inactive
CCN(CC)CCOC(=O)C(Cc1cccc2ccccc12)CC1CCCO1 (configuration not stated) | inactive
Oc1c(Cl)cc(Cl)c(Cl)c1Cc1c(O)c(Cl)cc(Cl)c1Cl | inactive
OCCOCCN1CCN(C2=Nc3ccccc3Sc3ccccc32)CC1 | inactive
COc1cc(NS(=O)(=O)c2ccc(N)cc2)ncn1 | inactive
O=C1C(CCS(=O)c2ccccc2)C(=O)N(c2ccccc2)N1c1ccccc1 (configuration not stated) | inactive
CCN1CCCC(OC(=O)C(c2ccccc2)c2ccccc2)C1 (configuration not stated) | inactive
COc1cc(N)c(Cl)cc1C(=O)NC1CCN(Cc2ccccc2)CC1 | inactive
c1ccc(CC2=NCCN2)cc1 | inactive
CC(C(=O)O)c1cccc(Oc2ccccc2)c1 (configuration not stated) | inactive

— PubChem BioAssay (NCATS)
